In PubChem BioAssay (EPA / NIEHS):
Records with an inconclusive call do not appear. Activity calls are given as the source filed them. Rule for the calls, unless noted: active = hit-call score of the fitted dose curve at least 0.9, where 1 is the maximum; inconclusive = response in the unintended direction; inactive = score below 0.9.

test system: not listed separately; experiment: ATG_VDRE_CIS: Attagene CIS-FACTORIAL HepG2 Assay for human Vitamin D Receptor Element (VDRE) (AID 2282968; active = hit-call score of the fitted dose curve at least 0.9, where 1 is the maximum; inactive = score below 0.9); details: HepG2 VDRE cis-reporter transcription, actives raise or lower the signal
Method in brief: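 RT-PCR/CE readout of reporter mRNA; HepG2, transient transfection, 24 h dosing; DMSO baseline; bidirectional analysis.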

| Structure (SMILES) | outcome | AC50 |
| --- | --- | --- |
| CCOC(=O)CC(=O)C(F)(F)C(F)(F)F | inactive |  |
| Cc1cnccn1 | inactive |  |
| C=C(C)C(=O)OCC(F)(F)C(F)(F)C(F)(F)C(F)F | inactive |  |
| CC(C)CC=C(C=O)c1ccccc1 | inactive |  |
| CC(C)=CCCC(C)O (stereo unspecified) | inactive |  |
| NC(=O)C(F)(F)C(F)(F)C(F)(F)C(F)(F)C(N)=O | inactive |  |
| Nc1cccnc1N | inactive |  |
| Cc1ccc2c(c1)OCC(=O)CO2 | inactive |  |
| COC(=O)c1ccc(C=O)cc1 | inactive |  |
| O=C(F)C1(F)C(F)(F)C(F)(F)C(F)(F)C(F)(F)C1(F)F | inactive |  |
| FC(F)(F)C(F)(F)C(F)(F)C(F)(F)C(F)(F)C(F)(F)C(F)(F)CCI | inactive |  |
| Nc1c(Br)cc([N+](=O)[O-])cc1Br | inactive |  |
| O=S(=O)(Cl)C(F)(F)C(F)(F)C(F)(F)C(F)(F)C(F)(F)C(F)(F)C(F)(F)C(F)(F)F | inactive |  |
| CCOC(C=C(C)CCC=C(C)C)OCC |  | 49.7 µM (active) |
| CNS(=O)(=O)C(F)(F)C(F)(F)C(F)(F)C(F)(F)C(F)(F)C(F)(F)C(F)(F)C(F)(F)F | inactive |  |
| C=CC(=O)OCC(F)(F)C(F)(F)C(F)(F)COC(=O)C=C |  | 20.7 µM (active) |
| CCN(CCO)S(=O)(=O)C(F)(F)C(F)(F)C(F)(F)C(F)(F)C(F)(F)C(F)(F)C(F)(F)C(F)(F)F | inactive |  |

target: Nuclear receptor subfamily 1 group I member 3 (Homo sapiens) (UniProt Q14994); experiment: ATG_CAR_TRANS: Attagene TRANS-FACTORIAL HepG2 Assay for human Constitutive Androstane Receptor (CAR) (AID 2282969); details: HepG2 Attagene TRANS-FACTORIAL CAR reporter;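 note: activators raise reporter mRNA above DMSO so AC50 marks induction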
Method in brief: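 HepG2 cells transiently transfected with multiplexed GAL4-UAS reporter units expressing chimeric NR-Gal4 proteins; compound exposure 24 h. Reporter mRNA measured by RT-PCR, 6-FAM labelling, HpaI digestion and capillary electrophoresis; gain-of-signal fitted against DMSO baseline.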

Chain of Nuclear receptor subfamily 1 group I member 3 (Homo sapiens) (Q14994 whole entry, looked up, the tested form may be a part): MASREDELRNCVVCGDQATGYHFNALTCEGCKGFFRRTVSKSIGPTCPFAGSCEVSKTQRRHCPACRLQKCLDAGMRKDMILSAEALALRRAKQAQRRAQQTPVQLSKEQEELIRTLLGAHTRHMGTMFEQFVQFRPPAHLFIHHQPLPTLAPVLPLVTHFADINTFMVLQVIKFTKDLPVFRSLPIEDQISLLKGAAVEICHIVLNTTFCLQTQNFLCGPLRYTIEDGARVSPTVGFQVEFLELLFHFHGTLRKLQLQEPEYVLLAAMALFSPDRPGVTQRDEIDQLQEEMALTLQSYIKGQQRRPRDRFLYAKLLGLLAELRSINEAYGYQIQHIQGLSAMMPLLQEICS

| Structure (SMILES) | outcome |
| --- | --- |
| O=C(O)C(F)(F)C(F)(F)C(F)(F)OC(F)(F)F | inactive |
| CCC(=O)OC(C)c1ccccc1 (stereo unspecified) | inactive |
| Cc1cnccn1 | inactive |
| CC(C)=CCCC(C)O (stereo unspecified) | inactive |
| Nc1cccnc1N | inactive |

target: Estrogen receptor (Homo sapiens) (UniProt P03372); experiment: ATG_ERa_TRANS: Attagene TRANS-FACTORIAL HepG2 Assay for human Estrogen Receptor alpha (ERa) (AID 2282970); details: HepG2 Attagene TRANS ERa GAL4 reporter, mRNA
Method in brief: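 HepG2 cells transiently transfected with multiplexed GAL4-UAS reporter units read out chimeric NR-Gal4 activity. After 24 h compound exposure, reporter mRNA was quantified by RT-PCR, 6-FAM labeling, HpaI digestion and capillary electrophoresis, relative to DMSO.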

Chain of Estrogen receptor (Homo sapiens) (P03372 whole entry, looked up, the tested form may be a part): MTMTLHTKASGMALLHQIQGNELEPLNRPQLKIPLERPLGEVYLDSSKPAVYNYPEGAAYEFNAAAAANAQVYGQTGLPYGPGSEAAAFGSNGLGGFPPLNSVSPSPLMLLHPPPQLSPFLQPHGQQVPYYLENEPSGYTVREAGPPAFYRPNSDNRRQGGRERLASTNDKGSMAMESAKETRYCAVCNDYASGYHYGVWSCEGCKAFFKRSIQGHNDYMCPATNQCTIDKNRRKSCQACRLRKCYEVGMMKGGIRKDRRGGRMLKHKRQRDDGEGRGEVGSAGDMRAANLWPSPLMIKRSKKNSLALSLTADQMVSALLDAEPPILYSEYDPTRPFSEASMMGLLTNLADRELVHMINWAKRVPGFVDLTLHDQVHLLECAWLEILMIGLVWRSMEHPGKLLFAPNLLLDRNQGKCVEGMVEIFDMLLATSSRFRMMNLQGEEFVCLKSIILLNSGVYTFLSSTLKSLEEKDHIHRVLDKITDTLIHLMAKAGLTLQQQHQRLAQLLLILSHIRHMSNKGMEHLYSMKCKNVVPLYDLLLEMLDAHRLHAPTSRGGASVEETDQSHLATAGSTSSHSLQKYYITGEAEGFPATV

| Structure (SMILES) | outcome | AC50 |
| --- | --- | --- |
| CC1=CC2C3C=CC(C3)C2C1C (stereo unspecified) | inactive |  |
| C[Si](Cl)(Cl)CCC(F)(F)C(F)(F)C(F)(F)C(F)(F)C(F)(F)C(F)(F)F | inactive |  |
| OCC(O)CC(F)(F)C(F)(F)C(F)(F)C(F)(F)F (stereo unspecified) |  | 70.8 µM (active) |
| CSc1ccc(O)cc1C |  | 11.3 µM (active) |
| OCC(F)(F)C(F)(F)C(F)(F)CO | inactive |  |
| O=C1c2ccccc2C(=O)c2c(Cl)cccc21 |  | 2.88 µM (active) |
| OCC(O)CC(F)(F)C(F)(F)C(F)(F)C(F)(F)C(F)(F)C(F)(F)C(F)(F)C(F)(F)F (stereo unspecified) |  | 9.15 µM (active) |
| CCC(Cc1c(I)cc(I)c(N)c1I)C(=O)O (stereo unspecified) |  | 4.99 µM (active) |
| COC(F)(C(F)F)C(F)(F)F (stereo unspecified) | inactive |  |
| CN(C(=O)C(F)(F)C(F)(F)C(F)(F)F)[Si](C)(C)C | inactive |  |
| NCC(F)(F)C(F)(F)C(F)(F)C(F)(F)C(F)(F)C(F)(F)F | inactive |  |
| OCC(F)(F)C(F)(F)C(F)(F)C(F)(F)C(F)(F)C(F)(F)C(F)(F)C(F)(F)CO |  | 0.178 µM (active) |
| OCCCC(F)(F)C(F)(F)C(F)(F)C(F)(F)C(F)(F)C(F)(F)C(F)(F)C(F)(F)F |  | 10.9 µM (active) |
| O=C1C=CC(=O)N1c1ccccc1 | inactive |  |
| NC(=O)C(F)(F)C(F)(F)C(F)(F)C(F)(F)C(F)(F)C(F)(F)C(F)(F)F |  | 9.95 µM (active) |
| O=C(O)C(F)(F)OC(F)(F)C(F)(F)OC(F)(F)C(F)(F)OC(F)(F)F | inactive |  |

| Structure (SMILES) | outcome | AC50 |
| --- | --- | --- |
| FC(F)(F)C(F)(F)C(F)(F)CC1CO1 (stereo unspecified) | inactive |  |
| Cc1ccc(S(=O)(=O)C(I)I)cc1 | inactive |  |
| CCOC(=O)CC(=O)C(F)(F)C(F)(F)F | inactive |  |
| C=C(C)C(=O)OCC(F)(F)C(F)(F)C(F)(F)C(F)F | inactive |  |
| CC(C)CC=C(C=O)c1ccccc1 |  | 21.5 µM (active) |
| NC(=O)C(F)(F)C(F)(F)C(F)(F)C(F)(F)C(N)=O | inactive |  |
| Cc1ccc2c(c1)OCC(=O)CO2 | inactive |  |
| COC(=O)c1ccc(C=O)cc1 | inactive |  |
| O=C(F)C1(F)C(F)(F)C(F)(F)C(F)(F)C(F)(F)C1(F)F | inactive |  |
| FC(F)(F)C(F)(F)C(F)(F)C(F)(F)C(F)(F)C(F)(F)C(F)(F)CCI |  | 24.5 µM (active) |
| Nc1c(Br)cc([N+](=O)[O-])cc1Br | inactive |  |
| O=S(=O)(Cl)C(F)(F)C(F)(F)C(F)(F)C(F)(F)C(F)(F)C(F)(F)C(F)(F)C(F)(F)F |  | 20.7 µM (active) |
| CCOC(C=C(C)CCC=C(C)C)OCC | inactive |  |
| CNS(=O)(=O)C(F)(F)C(F)(F)C(F)(F)C(F)(F)C(F)(F)C(F)(F)C(F)(F)C(F)(F)F |  | 9.26 µM (active) |
| C=CC(=O)OCC(F)(F)C(F)(F)C(F)(F)COC(=O)C=C | inactive |  |
| CCN(CCO)S(=O)(=O)C(F)(F)C(F)(F)C(F)(F)C(F)(F)C(F)(F)C(F)(F)C(F)(F)C(F)(F)F | inactive |  |

target: Steroid hormone receptor ERR1 (Homo sapiens) (UniProt P11474); experiment: ATG_ERRa_TRANS: Attagene TRANS-FACTORIAL HepG2 Assay for human Estrogen-Related Receptor alpha (ERRa) (AID 2282971); details: HepG2 Attagene TRANS reporter, ERRa transactivation
Method in brief: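 HepG2 cells transiently transfected with GAL4-UAS reporter units and chimeric NR-Gal4 constructs; after 24 hour compound incubation, reporter mRNA quantified by RT-PCR, fluorescent labelling and capillary electrophoresis, gain of signal versus DMSO.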

Chain of Steroid hormone receptor ERR1 (Homo sapiens) (P11474 whole entry, looked up, the tested form may be a part): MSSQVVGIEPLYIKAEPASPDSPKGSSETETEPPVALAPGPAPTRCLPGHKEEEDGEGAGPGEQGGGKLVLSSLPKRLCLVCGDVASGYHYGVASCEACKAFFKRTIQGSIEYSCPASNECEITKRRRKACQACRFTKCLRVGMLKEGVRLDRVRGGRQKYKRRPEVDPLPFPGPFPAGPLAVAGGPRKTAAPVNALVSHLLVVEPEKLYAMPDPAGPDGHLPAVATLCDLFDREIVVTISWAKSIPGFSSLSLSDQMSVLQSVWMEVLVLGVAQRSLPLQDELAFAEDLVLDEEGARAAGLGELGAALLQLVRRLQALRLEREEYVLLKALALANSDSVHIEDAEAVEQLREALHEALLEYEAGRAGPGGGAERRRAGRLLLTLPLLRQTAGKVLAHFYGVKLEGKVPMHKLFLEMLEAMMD

| Structure (SMILES) | outcome |
| --- | --- |
| CC1=CC2C3C=CC(C3)C2C1C (stereo unspecified) | inactive |
| C[Si](Cl)(Cl)CCC(F)(F)C(F)(F)C(F)(F)C(F)(F)C(F)(F)C(F)(F)F | inactive |
| OCC(O)CC(F)(F)C(F)(F)C(F)(F)C(F)(F)F (stereo unspecified) | inactive |
| CSc1ccc(O)cc1C | inactive |
| OCC(F)(F)C(F)(F)C(F)(F)CO | inactive |
| O=C1c2ccccc2C(=O)c2c(Cl)cccc21 | inactive |
| OCC(O)CC(F)(F)C(F)(F)C(F)(F)C(F)(F)C(F)(F)C(F)(F)C(F)(F)C(F)(F)F (stereo unspecified) | inactive |
| COC(F)(C(F)F)C(F)(F)F (stereo unspecified) | inactive |
| CN(C(=O)C(F)(F)C(F)(F)C(F)(F)F)[Si](C)(C)C | inactive |
| NCC(F)(F)C(F)(F)C(F)(F)C(F)(F)C(F)(F)C(F)(F)F | inactive |
| OCC(F)(F)C(F)(F)C(F)(F)C(F)(F)C(F)(F)C(F)(F)C(F)(F)C(F)(F)CO | inactive |
| OCCCC(F)(F)C(F)(F)C(F)(F)C(F)(F)C(F)(F)C(F)(F)C(F)(F)C(F)(F)F | inactive |
| O=C1C=CC(=O)N1c1ccccc1 | inactive |
| NC(=O)C(F)(F)C(F)(F)C(F)(F)C(F)(F)C(F)(F)C(F)(F)C(F)(F)F | inactive |
| FC(F)(F)C(F)(F)C(F)(F)CC1CO1 (stereo unspecified) | inactive |
| CCOC(=O)CC(=O)C(F)(F)C(F)(F)F | inactive |
| C=C(C)C(=O)OCC(F)(F)C(F)(F)C(F)(F)C(F)F | inactive |
| CC(C)CC=C(C=O)c1ccccc1 | inactive |
| NC(=O)C(F)(F)C(F)(F)C(F)(F)C(F)(F)C(N)=O | inactive |
| Cc1ccc2c(c1)OCC(=O)CO2 | inactive |
| COC(=O)c1ccc(C=O)cc1 | inactive |
| O=C(F)C1(F)C(F)(F)C(F)(F)C(F)(F)C(F)(F)C1(F)F | inactive |
| FC(F)(F)C(F)(F)C(F)(F)C(F)(F)C(F)(F)C(F)(F)C(F)(F)CCI | inactive |
| Nc1c(Br)cc([N+](=O)[O-])cc1Br | inactive |
| O=S(=O)(Cl)C(F)(F)C(F)(F)C(F)(F)C(F)(F)C(F)(F)C(F)(F)C(F)(F)C(F)(F)F | inactive |
| CCOC(C=C(C)CCC=C(C)C)OCC | inactive |
| CNS(=O)(=O)C(F)(F)C(F)(F)C(F)(F)C(F)(F)C(F)(F)C(F)(F)C(F)(F)C(F)(F)F | inactive |
